Screening results (PubChem)
CBFb RUNX1 block: qHTS Assay for Compounds Blocking the Interaction Between CBF-beta and RUNX1 for the Treatment of Acute Myeloid Leukemia; Runt-related transcription factor 1 (Homo sapiens) + Core-binding factor subunit beta …; AlphaScreen CBFb-His/RUNX1-biotin binding, biochemical; Potency, µM (top dose mostly 59.8 µM), for inactives: at the top dose activity, negative = inhibition, most hits filed as inhibitors; 230,000 tested, under 10 active; note: % of control where 0% means no effect
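Interaction loss through any mechanism counts as activity. Pre-formed complex of His-CBF-beta and biotin-RUNX1 (30 nM apiece) is incubated with compound 15 min, then with 50 ng nickel and 50 ng streptavidin beads for 90 min before AlphaScreen detection.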
PKM2 act: qHTS Assay for Activators of Human Muscle isoform 2 Pyruvate Kinase | AID 1631, 2009 | 260,000 compounds, 0.34% hits | purified PKM2, Kinase-Glo ATP luminescence, activation; response scale: 0% is enzyme alone, no compound | Potency, µM (highest dose often 57.5 µM), for the others: at the top dose activation, usual class: activators | Pyruvate kinase PKM (Homo sapiens), P14618; note: potency is the fitted concentration of half-maximal effect; % is set by controls: 0 for no effect and ±100 for the full control effect; nearly all actives have a fitted effect of over 55% in size
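hPK-M2, >95% pure; 0.1 mM ADP / 0.5 mM PEP final; imidazole pH7.2 buffer w/ 7 mM MgCl2, 50 mM KCl; 1 h RT; Kinase-Glo lum. Intermediate enzyme activity for dual inhibitor/activator qHTS.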
Tb PFK inh-1: qHTS Assay to Find Inhibitors of T. brucei phosphofructokinase; T. brucei PFK, ADP-Glo luminescence; ATP-dependent 6-phosphofructokinase (Trypanosoma brucei brucei), O15648; Potency, µM (titrated, usually from 57.5 µM), for inactives: at the top dose activity, negative = inhibition, most hits filed as inhibitors; 330,000 compounds, 0.17% hits;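 note: potency is the fitted concentration of half-maximal effect; 0% = uninhibited 1x PFK enzyme wells and -100% = no-enzyme wells; nearly all actives have a fitted effect of over 60% in size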
Target sequence (O15648 whole entry, looked up): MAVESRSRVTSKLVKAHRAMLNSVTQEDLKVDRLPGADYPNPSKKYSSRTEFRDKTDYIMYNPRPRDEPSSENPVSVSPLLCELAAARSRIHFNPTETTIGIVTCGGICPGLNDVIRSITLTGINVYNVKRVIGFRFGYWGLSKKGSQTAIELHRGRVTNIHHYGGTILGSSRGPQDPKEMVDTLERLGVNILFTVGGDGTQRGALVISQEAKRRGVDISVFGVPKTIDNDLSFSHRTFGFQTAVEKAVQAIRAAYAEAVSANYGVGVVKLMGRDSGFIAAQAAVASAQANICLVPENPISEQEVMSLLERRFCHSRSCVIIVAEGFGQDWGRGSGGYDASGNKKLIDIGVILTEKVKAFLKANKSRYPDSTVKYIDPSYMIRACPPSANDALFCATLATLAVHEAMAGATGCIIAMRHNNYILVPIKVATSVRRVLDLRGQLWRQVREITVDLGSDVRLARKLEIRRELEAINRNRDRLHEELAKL
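Luminescent ADP detection (ADP-Glo, two-step: ATP depletion then ADP-to-ATP conversion for luciferase) reported PFK activity after 45 min room-temperature reaction of 1.25 nM enzyme with 0.5 mM F6P and 0.1 mM ATP at pH 8.0.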
GALK inhibitor: qHTS Assay for Inhibitors of Human Galactokinase (GALK). Purified GALK, Kinase-Glo residual ATP luminescence. Potency, µM (highest dose often 57.5 µM), for the others: at the top dose activity change, negative = inhibition, usual class: inhibitors. 270,000 compounds, 0.007% hits; note: potency is the fitted concentration of half-maximal effect; % is set by controls: 0 for no effect and ±100 for the full control effect
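Galactose (100 uM) and ATP (35 uM) were turned over by 5 nM GALK for 1 h at RT. Kinase-Glo Plus then converted the remaining ATP into a luminescent signal.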
KinaseGlo FLuc: Counterscreen for Luciferase (Kinase-Glo TM) Inhibition. Luciferin 4-monooxygenase (Photuris pensylvanica), Q27757. Kinase-Glo luciferase, ATP luminescence, 8 min. Potency, µM (highest dose often 38.3 µM), for inactives: at the highest dose activity change, negative = inhibition, actives largely listed as inhibitors. 200,000 compounds, 0.28% hits; note: potency is the fitted concentration of half-maximal effect; % is set by controls: 0 for no effect and ±100 for the full control effect; nearly all actives have a fitted effect of over 60% in size
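Substrate mix (final 50 mM imidazole pH 7.2, 50 mM KCl, 7 mM MgCl2, 10 uM ATP, 0.01% Tween 20, 0.05% BSA) plus pin-tool compound, then Kinase-Glo detection mix; 8 min ambient, luminescence read.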
Tb PFK KinaseGlo: Tb PFK orthogonal confirmatory assay using ATP depletion (Kinase-Glo Plus) as an alternative measure of Tb PFK activity: Hit Validation | shares compounds with Tb PFK inh-1 | Tb PFK enzyme, ATP depletion, Kinase-Glo Plus luminescence | Potency, µM (series often up to 57.5 µM), for the others: at the top dose inhibition | 1,100 compounds, 47% hits | AID 504636, 2011; calls by dose curve; note: potency is the fitted concentration of half-maximal effect; nearly all actives have a fitted effect of over 60% in size
Tb PFK inh-2: Inhibitors of T. brucei phosphofructokinase: Hit Validation; shares compounds with Tb PFK inh-1; purified T. brucei PFK, ADP-Glo luminescence, 45 min; Potency, µM (titrated, usually from 57.5 µM), for the others: top-dose activity change, negative = inhibition, usual class: inhibitors; 1,100 compounds, 41% hits;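 note: potency is the fitted concentration of half-maximal effect; plate controls were full PFK enzyme control for no effect and no enzyme control for full effect; nearly all actives have a fitted effect of over 60% in size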
Starred values were filed as active, the others as inactive; u = inconclusive; x = no result given; [ ] = remark or other dose. Shown are actives, neighbours in structure and some others; about 0.56% of the full set was active somewhere. Unless noted, calls come from the whole dose curve; as a rule, active = well fitted curve in the direction sought with a large enough effect; inconclusive = small, poorly fitted or top-dose-only effect, or another doubt; inactive = no such curve, though single readings can be large; an effect the other way counts as inactive or inconclusive.

SMILES | CBFb RUNX1 block | PKM2 act | Tb PFK inh-1 | GALK inhibitor | KinaseGlo FLuc | Tb PFK KinaseGlo | Tb PFK inh-2
Cc1cc(/C=C2\C(=O)NC(=O)N(c3cccc(F)c3)C2=O)c(C)n1-c1ccc(C(=O)O)c(Cl)c1 | x | 1%[11.5 µM] | 17% | -4% | x | x | x
CC(C)(C)OOC(=O)c1ccccc1 | 3%[21.7 µM] | x | x | x | x | x | x
O=c1c2ccccc2sn1-c1ccc(F)cc1 | x | x | 3.4µM* | x | x | 16% | u
N#CC(O)c1ccccc1 (stereo unspecified) | 0%[21.7 µM] | x | x | x | x | x | x
C=C(C)C1Cc2c(ccc3c2OC2COc4cc(OC)c(OC)cc4C2C3=O)O1 (stereo unspecified) | x | x | x | x | -2% | x | x
NC(=O)CNC(=O)[C@H](Cc1ccccc1)NC(=O)[C@H](CCCN=C(N)N)NC(=O)[C@@H](N)Cc1ccc(O)cc1 | 1% | x | x | x | x | x | x
CCN(CC)C(=O)c1ccc(NC(=O)c2ccc(-n3cncn3)c([N+](=O)[O-])c2)cc1 | x | x | -8% | x | x | x | x
CCOC(=O)N1CCN(c2ccc(Cl)c(Cl)c2)CC1 | 11% | 10% | u | 0% | 5% | x | x
O=C(Nc1ccc(Cl)cc1)Nc1ccc(S(=O)(=O)Nc2ncccn2)cc1 | -1% | 2% | 15µM* | -4% | x | 8.5µM* | 27µM*
CCCOc1ccc(/C(O)=C2/C(=O)C(=O)N(CCCn3ccnc3)C2c2ccc(C)o2)cc1 (stereo unspecified) | 4% | -1% | u | -2% | x | u | 30µM*
CC(=O)OC1=CC2=CC[C@H]3[C@H]4CCC(=O)[C@@]4(C)CC(=O)[C@]3(S)[C@]2(C)CC1 | x | x | x | x | -1%[7.66 µM] | x | x
O=C(O)CC1S/C(=N/N=C/c2ccc(-c3ccc(Cl)cc3[N+](=O)[O-])o2)NC1=O (stereo unspecified) | -19% | 1% | u | -4% | 0% | -33% | u
O=C(NNc1nc2ccccc2s1)Nc1ccc(Cl)c(Cl)c1 | 14% | 1% | u | -1% | x | u | -23%
CC(=O)CC(c1ccc(O)cc1)c1c(O)c2ccccc2oc1=O (stereo unspecified) | 4% | x | x | x | x | x | x
C[C@H]1O[C@@H](O[C@H]2[C@@H](O)C[C@H](O[C@H]3[C@@H](O)C[C@H](O[C@H]4CC[C@]5(C)C6CC[C@]7(C)[C@@H](C8=CC(=O)OC8)CC[C@]7(O)C6CC[C@@H]5C4)O[C@@H]3C)O[C@@H]2C)C[C@H](O)[C@@H]1O (stereo partly specified) | 18%[21.7 µM] | x | x | x | -1% | x | x
Cc1ccc(S(=O)(=O)CCC(=O)c2cccc([N+](=O)[O-])c2)cc1 | x | -4% | 13µM* | -1% | x | 21µM* | u
N#CC(C#N)=NNc1ccc(S(N)(=O)=O)cc1 | -5% | -7% | -3% | 2% | x | x | x
COc1ccc(C(CNC(=O)Cc2ccc(Cl)c(Cl)c2)N2CCCCC2)cc1 (stereo unspecified) | x | 0% | -7% | -2% | x | x | x
Cc1cc(C(=O)OCC(=O)Nc2ccc(F)cc2)c(C)n1C1CC1 | x | x | 0% | x | x | x | x
COc1ccc(NC(=O)CN(C)C(=O)c2cc3c(s2)CCC3)cc1 | x | x | u | x | x | u | u
C=C(C)C(=O)Nc1cccc(C2=NOC3(C2)C[C@H](C(N)=O)N(C(=O)COc2ccc(Cl)cc2)C3)c1 (stereo partly specified) | u | 1% | u | -2% | x | 0.54µM* | 0.67µM*
COC(=O)Oc1nsnc1N1CCOCC1 | 0% | -15% | 27µM* | -1% | 1% | u | u
O=C(O)/C=C\C(=O)Nc1ccc(N2CCN(c3ccc(Cl)c(Cl)c3)CC2)cc1 | -9% | -1% | u | 7% | -9% | 5.4µM* | 11µM*
CN(C)C1C(=O)C(C(N)=O)=C(O)[C@@]2(O)C(=O)C3=C(O)c4c(O)ccc(Cl)c4[C@](C)(O)C3CC12 (stereo partly specified) | u | x | x | x | -8% | x | x
O=C(COc1ccc(/C=C\[N+](=O)[O-])cc1)N1CCOCC1 | -18% | 13% | u | 11% | 3% | -22% | u
SMILES | CBFb RUNX1 block | PKM2 act | Tb PFK inh-1 | GALK inhibitor | KinaseGlo FLuc | Tb PFK KinaseGlo | Tb PFK inh-2
CC(O)(CS(=O)(=O)c1cccc(C(F)(F)F)c1)C(=O)Nc1ccc(C(F)(F)F)cc1 (stereo unspecified) | 0% | 0% | -1% | -3% | -2% | x | x
O=C(Nc1cc(S(=O)(=O)N2CCOCC2)ccc1N1CCCC1)c1ccc(Cl)cc1 | x | x | u | x | x | 24µM* | u
O=C(Nn1cnnc1)c1ccc(Cl)c([N+](=O)[O-])c1 | 4% | -2% | u | 2% | x | -26% | u
CCN(CC)c1ccc(NC(=O)CSc2ccsc2[N+](=O)[O-])c(C)c1 | -2% | -5% | u | 0% | -3% | u | -27%
CCOC(=O)c1sc(=S)n(C)c1NC(=O)c1ccccc1 | 9% | -17% | u | 1% | 0% | 21µM* | u
O=C1C=C(c2ccccc2)C(=O)N1Nc1ccccc1 | 0% | 21% | 24µM* | 0% | -3% | 21µM* | u
Nc1ccc([N+](=O)[O-])cc1N | 14%[21.7 µM] | x | x | x | x | x | x
CCc1nnc(NS(=O)(=O)c2ccc(NC(=S)NC(=O)/C=C/c3ccc(OC)cc3)cc2)s1 | -1% | u | u | -3% | 8% | u | u
CCC1/C=C/C=CCC(C)C(O)[C@@](C)(O)C(=O)C(C)C(O)C(C)C(=O)C(C)C(O)C(C)C=CC(=O)O[C@H]2C(C)C(CC1)O[C@]1(CCC(C)C(CC(C)O)O1)C2C (stereo partly specified) | x | x | x | x | 3% | x | x
CC/C=C\C[C@@H](/C=C/C=C\C/C=C\C/C=C\CCCC(=O)O)OO | -9% | x | x | x | 0% | x | x
O=[N+]([O-])c1ccc(Nc2ccccc2)cc1 | -4% | -15% | 0% | 0% | -2% | x | x
O=C(NNC(=O)c1ccncc1)Nc1ccc([N+](=O)[O-])cc1 | -1% | -14% | u | 6% | -2% | u | u
N#Cc1c(F)cccc1NCc1cccnc1 | x | x | u | 4% | x | u | -9%
CCCN1CCCC2Cc3[nH]ncc3CC21 (stereo unspecified) | 4% | x | x | x | -4% | x | x
Cc1cc(OC(=O)c2ccco2)c2c3c(c(=O)oc2c1)CCCC3 | 1% | 2% | 1% | 4% | -7% | x | x
O=S(=O)(Nc1ccccc1)c1cccc2nsnc12 | x | 16% | u | 5% | x | u | u
CC(C)N(CC[C@@](C(N)=O)(c1ccccc1)c1ccccn1)C(C)C | -7%[21.7 µM] | x | x | x | -1%[17.1 µM] | x | x
COc1ccccc1C(=O)NCC(=O)OCC(=O)Nc1ccc2[nH]c(=O)[nH]c2c1 | x | x | 27µM* | x | x | u | u
